Source: PubChem (National Center for Advancing Translational Sciences (NCATS))
KB-V1 cytotox = KB-V1 MDR subline cytotoxicity; KB-V1 MDR cells viability, CellTiter-Glo, 72 h; AID 1347076; Potency, µM (titrated, usually from 46.1 µM), hits mostly cytotoxic; actives 3.4% (n = 400,000); note: nearly all actives have a fitted effect of over 60% in size
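Potencies derive from concentration-effect curves fitted to normalized luminescence (CellTiter-Glo) of KB-V1 cells treated for 72 h at 37 degrees C in phenol-red-free DMEM containing 10% FBS.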
RORg inh = ROR gamma (mouse) transcription inhibition | Drosophila S2 Gal4-RORgamma UAS-luciferase reporter, 20 h | Potency, µM (series often up to 53.6 µM), most hits filed as inhibitors | actives 5.4% (n = 310,000); note: nearly all actives have a fitted effect of over 60% in size
Target sequence (P51450 whole entry, looked up, the tested form may be a part): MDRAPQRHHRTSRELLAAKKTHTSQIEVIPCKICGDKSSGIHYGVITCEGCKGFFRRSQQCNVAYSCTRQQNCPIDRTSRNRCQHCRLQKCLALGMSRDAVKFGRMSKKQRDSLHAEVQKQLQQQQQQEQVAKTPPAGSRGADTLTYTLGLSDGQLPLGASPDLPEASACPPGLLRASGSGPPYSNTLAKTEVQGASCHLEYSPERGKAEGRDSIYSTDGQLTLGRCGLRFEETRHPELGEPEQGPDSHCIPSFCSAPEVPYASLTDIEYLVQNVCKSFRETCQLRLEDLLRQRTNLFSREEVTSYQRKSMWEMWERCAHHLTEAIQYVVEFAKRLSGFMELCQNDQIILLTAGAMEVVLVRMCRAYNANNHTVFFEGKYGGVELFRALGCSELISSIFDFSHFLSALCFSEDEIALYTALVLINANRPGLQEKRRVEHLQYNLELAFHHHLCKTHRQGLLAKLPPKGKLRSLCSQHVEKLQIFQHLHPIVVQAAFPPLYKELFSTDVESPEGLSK
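Luminescence from a UAS-regulated Photinus luciferase reporter in stably transfected Drosophila Schneider cells is measured; decreased signal marks ROR gamma inhibition. Fusion expression is induced by 700 uM copper sulfate for 20 hr.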
Gal4-VP16 FLuc = Gal4-VP16 reporter inhibition counter-screen; Drosophila S2 Gal4-VP16 UAS-luciferase, luminescence, 20 h; Potency, µM (doses to about 53.6 µM), usual class: inhibitors; actives 3.5% (n = 310,000);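 note: Gal4-VP16 expression switched on by copper sulfate through the metallothionein promoter; nearly all actives have a fitted effect of over 50% in size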
SW480 rereplic = induces DNA re-replication in SW480 colon adenocarcinoma cells; SW480 DNA re-replication, Hoechst DNA content imaging, 48 h; Potency, µM (highest dose often 46.1 µM), most hits filed as activators; actives 1.8% (n = 340,000); note: nearly all actives have a fitted effect of over 55% in size
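Per well, 250 cells were exposed to pinned compound for 48 hr. Nuclear DNA was visualised with Hoechst (40 min, 37 C) and total object intensity recorded by fluorescence scanning.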
MCF10A rerep = DNA re-replication induction in MCF 10a cells; MCF 10A DNA re-replication, Hoechst nuclear intensity, 48 h; Potency, µM (titrated, usually from 46.1 µM), most hits filed as activators; actives 2.9% (n = 350,000); AID 624296; note: nearly all actives have a fitted effect of over 50% in size
KB-3-1 tox = kills parental KB-3-1 adenocarcinoma cells | KB-3-1 viability, CellTiter-Glo ATP luminescence, 72 h | Potency, µM (titrated, usually from 46.1 µM), usual class: cytotoxic | actives 1.4% (n = 400,000) | AID 1347075; note: nearly all actives have a fitted effect of over 60% in size
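Parental KB-3-1 adenocarcinoma cells in phenol-red-free DMEM with 10% FBS were pin-treated with compounds at several concentrations, incubated 72 h at 37 °C, and viability read by CellTiter-Glo luminescence; concentration-effect curves were fitted after normalization.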
Of the large screens only hits and unclear results are named; the others gave an inactive call. Rows were chosen to be rich in hits. Some 10% of all compounds tested hit in one or more screens of this group. Calls come from the whole dose curve; as a rule, active = well fitted curve in the direction sought with a large enough effect; inconclusive = small, poorly fitted or top-dose-only effect, or another doubt; inactive = no such curve, though single readings can be large; an effect the other way counts as inactive or inconclusive.

CCCN(CCC)C(=O)c1cc2c(=O)n3cccc(C)c3nc2s1	KB-V1 cytotox inconclusive, MCF10A rerep inconclusive
C=CCCC1(C)C(=O)N(c2ccccc2)c2ccccc21 (centres undefined)	KB-V1 cytotox inconclusive, SW480 rereplic 18µM, MCF10A rerep inconclusive, KB-3-1 tox inconclusive
N#Cc1sc2nccc(Nc3ccccc3)c2c1N	SW480 rereplic 23.1µM, MCF10A rerep inconclusive (no result: RORg inh, Gal4-VP16 FLuc)
COc1ccc(CCNC(=O)c2ccccc2)cc1	none
S=Cc1ccc(/C=C/c2ccnc3ccccc23)cc1	KB-3-1 tox inconclusive (no result: RORg inh, Gal4-VP16 FLuc, SW480 rereplic, MCF10A rerep)
CN(NC(N)=O)c1ncc(C(F)(F)F)cc1Cl	none
Cc1cc(O)c(C(C)C)cc1N=Cc1ccc(N(C)C)cc1	SW480 rereplic inconclusive, MCF10A rerep 21µM (no result: KB-V1 cytotox, RORg inh, Gal4-VP16 FLuc, KB-3-1 tox)
CC(C)CC(=O)Nc1nc2c(s1)CC(C(C)(C)C)CC2 (centres undefined)	none (no result: RORg inh, Gal4-VP16 FLuc, SW480 rereplic, MCF10A rerep)
Oc1ccc(CN2CCN(c3ccccc3)CC2)c2cccnc12	RORg inh 1.3µM, Gal4-VP16 FLuc 1µM, SW480 rereplic inconclusive, MCF10A rerep inconclusive, KB-3-1 tox inconclusive
CCCn1c(=O)c(C(=O)NNC(=O)Cc2ccccc2)c(O)c2ccccc21	KB-V1 cytotox inconclusive
Cc1ccc(-n2c(C)cc(C(=O)CSc3nnnn3C)c2C)cc1	KB-V1 cytotox inconclusive, RORg inh inconclusive, Gal4-VP16 FLuc 12.6µM, MCF10A rerep inconclusive
Cc1c(Br)c([N+](=O)[O-])nn1CCCC(=O)N1CCN(c2ccccc2)CC1	KB-V1 cytotox 21µM, RORg inh inconclusive, KB-3-1 tox inconclusive
CC(=O)c1c(C)nc(Nc2nc(C)c3cc(C)ccc3n2)nc1C	RORg inh 4µM, Gal4-VP16 FLuc inconclusive
Cc1ccc(NC(=S)N(Cc2ccccc2)C(C)C)cc1	RORg inh 10µM, Gal4-VP16 FLuc inconclusive, SW480 rereplic inconclusive, MCF10A rerep inconclusive
NCCC[C@@H](CC(=O)N[C@@H]1CCNC[C@H]1C(=O)N[C@H](CC(=O)N[C@@H](CCC(=O)O)CC(=O)O)Cc1ccccc1)NC(=O)C[C@H](Cc1ccccc1)NC(=O)[C@@H]1CCCC[C@H]1N	none (no result: KB-V1 cytotox, SW480 rereplic, MCF10A rerep, KB-3-1 tox)
Oc1ccc2ccccc2c1C1Nc2cccc3cccc(c23)N1	KB-V1 cytotox inconclusive, RORg inh inconclusive, Gal4-VP16 FLuc inconclusive
COc1cccc([C@@H]2Oc3ccc(Br)cc3C(=O)[C@H]2O)c1	none (no result: KB-V1 cytotox, SW480 rereplic, MCF10A rerep, KB-3-1 tox)
CCOC(=O)N1CCN(S(=O)(=O)c2ccc(OCC)cc2)CC1	KB-V1 cytotox 16µM
CCN(CC)c1ccc(/C=N/Nc2ccc(C)cc2)c(O)c1	none
Cc1cc(C)nc(NCc2ccc(Cl)cc2)n1	none
COc1ccc(CN2CCc3c(c(=O)n4ncc(C(=O)N5CCN(c6ccccc6F)CC5)c4n3C)C2)cc1	none (no result: RORg inh, Gal4-VP16 FLuc, SW480 rereplic, MCF10A rerep)
Cn1c(=O)c(C(=O)NCc2ccccc2Cl)c(O)c2ccccc21	none
O=C(C[n+]1cccc(Br)c1)c1ccc(I)cc1	none (no result: RORg inh, Gal4-VP16 FLuc, SW480 rereplic, MCF10A rerep)
CCCCNC(=O)CCC(=O)Nc1ccc2nc(N3CCC(C)CC3)cc(C)c2c1	SW480 rereplic inconclusive, MCF10A rerep 21µM
C=CCN1C(=O)c2cccc3c(N4CCCCC4)ccc(c23)C1=O	RORg inh inconclusive, SW480 rereplic inconclusive, MCF10A rerep 16µM
N=c1c(C(=O)NCC2CCCO2)cc2c(=O)n3ccccc3nc2n1CCCO (centres undefined)	none (no result: RORg inh, Gal4-VP16 FLuc, SW480 rereplic, MCF10A rerep)
CN(C)c1nc(NCc2ccccc2)nc(N/N=C/c2ccc(Cl)cc2Cl)n1	RORg inh 2.2µM
CC1CN(C(=O)N2CCC(C(=O)N3CCN(c4ccccc4)CC3)CC2)c2cc(Cl)ccc2O1 (centres undefined)	none (no result: RORg inh, Gal4-VP16 FLuc, SW480 rereplic, MCF10A rerep)
CCCn1c(=O)c(C(=O)NNC(=O)c2ccccc2Cl)c(O)c2ccccc21	KB-V1 cytotox 9.2µM, RORg inh 11µM, Gal4-VP16 FLuc inconclusive, MCF10A rerep inconclusive, KB-3-1 tox inconclusive
C(=N\Nc1nc2ccccc2s1)/c1ccc2c(c1)OCO2	RORg inh 7.9µM, Gal4-VP16 FLuc 7.1µM
CCN(CC)S(=O)(=O)c1ccc(C(=O)Nc2nnc(CSC)o2)cc1	KB-V1 cytotox inconclusive, RORg inh 1.1µM, Gal4-VP16 FLuc 4µM
Cc1sc2nc(COC(=O)c3ccc(O)cc3)[nH]c(=O)c2c1C	none
O=c1c2cccnc2n(Cc2ccccc2F)c(=O)n1Cc1ccccc1Cl	none (no result: RORg inh, Gal4-VP16 FLuc, SW480 rereplic, MCF10A rerep)
COc1ccccc1CNC(=O)CS(=O)(=O)Cc1nc(-c2ccccc2C)oc1C	none (no result: RORg inh, Gal4-VP16 FLuc, SW480 rereplic, MCF10A rerep)
COc1ccc(C(=O)N/N=C\c2ccc(OC)c(COc3ccccc3Br)c2)c(OC)c1	KB-V1 cytotox 16.4µM, KB-3-1 tox inconclusive
O=C(Cc1noc2ccccc12)NNC(=S)Nc1ccccc1	RORg inh inconclusive
COc1ccc(OCC(=O)Nc2ccc3c(c2)nc(CCN2CCN(c4ccccn4)CC2)n3C)cc1	none (no result: RORg inh, Gal4-VP16 FLuc, SW480 rereplic, MCF10A rerep)
CCOC(=O)N1CCN(S(=O)(=O)c2ccc(C)cc2)CC1	none (no result: RORg inh, Gal4-VP16 FLuc)
C/C(=N/NC(N)=S)c1ccccc1[N+](=O)[O-]	RORg inh 7.1µM, Gal4-VP16 FLuc inconclusive
CCCn1nc(C(=O)NCc2ccc3c(c2)OCO3)c2ccccc2c1=O	KB-V1 cytotox inconclusive
COc1ccc(/C=C/C(=O)NC(C)(C)C)cc1S(=O)(=O)N1CCOCC1	none
